From article PMC7862700, “An all-to-all approach to the identification of sequence-specific readers for epigenetic DNA modifications on cytosine” come the findings set out here.

Holding throughout (experiment): DAPPL (digital affinity profiling via proximity ligation, sequencing); 10 mM Tris-HCl pH 7.5, 50 mM NaCl, 1 mM DTT, 4% glycerol, room temperature, 30 min; GST-TFs on glutathione beads, 16-mer random dsDNA library, 0.1% formaldehyde crosslink after washing; high values mean tight binding
One test addresses T1, FLI1 (Homo sapiens, UniProt Q01543 1-452).
T1 sequence: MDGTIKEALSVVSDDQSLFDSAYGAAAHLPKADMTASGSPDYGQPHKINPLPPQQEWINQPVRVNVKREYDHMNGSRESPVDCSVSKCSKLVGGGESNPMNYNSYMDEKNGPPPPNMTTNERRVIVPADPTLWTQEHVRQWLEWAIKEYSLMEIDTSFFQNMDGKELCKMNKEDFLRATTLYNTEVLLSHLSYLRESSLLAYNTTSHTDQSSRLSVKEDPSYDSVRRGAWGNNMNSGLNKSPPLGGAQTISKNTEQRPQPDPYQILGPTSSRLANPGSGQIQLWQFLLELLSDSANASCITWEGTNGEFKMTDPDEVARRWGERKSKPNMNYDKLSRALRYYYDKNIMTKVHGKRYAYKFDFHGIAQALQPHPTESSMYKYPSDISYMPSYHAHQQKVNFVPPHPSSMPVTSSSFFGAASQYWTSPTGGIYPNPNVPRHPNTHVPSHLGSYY
To be noted: protein: recombinant; tags: N-terminal GST; dsDNA, one strand shown. An outline of the steps: (§1)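 Pools were built from human transcription factors expressed in yeast as GST fusions, captured on glutathione beads and DNA-barcoded, along with a tag-only sample. Incubation with 200 nmole of a 16-mer random double-stranded DNA library lasted 30 min at room temperature in Tris/NaCl/DTT/glycerol buffer, and was followed by washing, 0.1% formaldehyde crosslinking, proximity ligation, PCR amplification and Illumina NextSeq500 sequencing. Binding signal is the quotient of each hexamer's read frequency for a factor and its frequency for the tag-only sample.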

The next test concerns the target T2, ELK1 (Homo sapiens, UniProt P19419 1-428).
T2 sequence: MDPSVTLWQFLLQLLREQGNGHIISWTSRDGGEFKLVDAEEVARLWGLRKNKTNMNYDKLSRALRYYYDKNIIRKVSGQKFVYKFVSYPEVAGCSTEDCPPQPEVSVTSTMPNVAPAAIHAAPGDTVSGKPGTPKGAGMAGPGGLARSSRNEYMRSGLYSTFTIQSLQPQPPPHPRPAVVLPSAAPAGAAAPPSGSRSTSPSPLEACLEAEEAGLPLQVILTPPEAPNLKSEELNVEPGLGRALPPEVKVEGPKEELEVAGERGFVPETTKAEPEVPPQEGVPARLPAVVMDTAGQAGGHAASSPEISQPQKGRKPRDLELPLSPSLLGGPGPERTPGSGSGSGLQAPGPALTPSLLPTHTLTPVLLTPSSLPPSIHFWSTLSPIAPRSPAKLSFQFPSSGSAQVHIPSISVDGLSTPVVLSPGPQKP
To be noted: protein: recombinant; tags: N-terminal GST; dsDNA, one strand shown. An outline of the steps: as §1

Another test deals with T3, GABPA (Homo sapiens, UniProt Q06546 1-454).
T3 sequence: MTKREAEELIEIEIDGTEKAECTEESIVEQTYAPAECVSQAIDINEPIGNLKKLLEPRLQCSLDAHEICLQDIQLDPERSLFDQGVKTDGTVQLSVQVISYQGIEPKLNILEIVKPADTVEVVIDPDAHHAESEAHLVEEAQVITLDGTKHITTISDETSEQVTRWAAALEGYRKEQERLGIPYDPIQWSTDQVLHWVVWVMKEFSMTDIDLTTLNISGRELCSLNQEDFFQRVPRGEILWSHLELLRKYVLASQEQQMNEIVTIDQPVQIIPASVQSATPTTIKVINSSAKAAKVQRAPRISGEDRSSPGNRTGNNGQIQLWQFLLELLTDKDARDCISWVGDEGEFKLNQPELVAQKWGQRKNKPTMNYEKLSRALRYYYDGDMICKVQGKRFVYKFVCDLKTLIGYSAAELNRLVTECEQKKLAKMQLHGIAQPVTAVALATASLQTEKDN
To be noted: protein: recombinant; tags: N-terminal GST; dsDNA, one strand shown. An outline of the steps: as §1

The target of the next test is T4, ERG (Homo sapiens, UniProt P11308 1-479).
T4 sequence: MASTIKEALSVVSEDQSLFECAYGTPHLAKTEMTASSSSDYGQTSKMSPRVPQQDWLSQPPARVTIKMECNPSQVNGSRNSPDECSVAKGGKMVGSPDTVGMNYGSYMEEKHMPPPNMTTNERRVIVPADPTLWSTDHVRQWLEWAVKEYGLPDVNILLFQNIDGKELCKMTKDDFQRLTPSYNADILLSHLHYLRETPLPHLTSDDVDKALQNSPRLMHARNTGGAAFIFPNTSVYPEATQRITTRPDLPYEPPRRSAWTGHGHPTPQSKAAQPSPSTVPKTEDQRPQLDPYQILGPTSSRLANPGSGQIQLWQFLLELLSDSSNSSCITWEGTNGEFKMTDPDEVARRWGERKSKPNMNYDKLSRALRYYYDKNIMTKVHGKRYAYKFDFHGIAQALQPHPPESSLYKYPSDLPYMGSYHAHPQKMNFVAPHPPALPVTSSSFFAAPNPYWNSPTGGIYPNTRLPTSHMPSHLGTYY
To be noted: protein: recombinant; tags: N-terminal GST; dsDNA, one strand shown. A digest of the protocol:
as §1

The target in another test is ELF1 (Homo sapiens, UniProt P32519 1-619). To be noted: protein: recombinant; tags: N-terminal GST; dsDNA, one strand shown. A digest of the protocol:
as §1

A further test has as its target T5, EHF (Homo sapiens, UniProt Q9NZC4 1-300).
T5 sequence: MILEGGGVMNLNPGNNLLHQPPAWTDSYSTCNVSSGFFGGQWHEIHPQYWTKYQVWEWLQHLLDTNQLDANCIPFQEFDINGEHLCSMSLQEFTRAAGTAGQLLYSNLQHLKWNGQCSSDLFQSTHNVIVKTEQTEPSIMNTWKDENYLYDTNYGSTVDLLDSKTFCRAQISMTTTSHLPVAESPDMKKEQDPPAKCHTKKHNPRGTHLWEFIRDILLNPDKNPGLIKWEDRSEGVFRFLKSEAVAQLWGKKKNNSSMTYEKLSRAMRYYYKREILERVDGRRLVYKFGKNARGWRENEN
To be noted: protein: recombinant; tags: N-terminal GST; dsDNA, one strand shown. A digest of the protocol:
as §1

In a further test the target is SPI1 (Homo sapiens, UniProt P17947 1-270). To be noted: protein: recombinant; tags: N-terminal GST; dsDNA, one strand shown. A digest of the protocol: as §1
A further test deals with SPIB (Homo sapiens, UniProt Q01892 1-262). To be noted: protein: recombinant; tags: N-terminal GST; dsDNA, one strand shown. An outline of the steps:
as §1

The target in the next test is T6, ELK3 (Homo sapiens, UniProt P41970 1-407).
T6 sequence: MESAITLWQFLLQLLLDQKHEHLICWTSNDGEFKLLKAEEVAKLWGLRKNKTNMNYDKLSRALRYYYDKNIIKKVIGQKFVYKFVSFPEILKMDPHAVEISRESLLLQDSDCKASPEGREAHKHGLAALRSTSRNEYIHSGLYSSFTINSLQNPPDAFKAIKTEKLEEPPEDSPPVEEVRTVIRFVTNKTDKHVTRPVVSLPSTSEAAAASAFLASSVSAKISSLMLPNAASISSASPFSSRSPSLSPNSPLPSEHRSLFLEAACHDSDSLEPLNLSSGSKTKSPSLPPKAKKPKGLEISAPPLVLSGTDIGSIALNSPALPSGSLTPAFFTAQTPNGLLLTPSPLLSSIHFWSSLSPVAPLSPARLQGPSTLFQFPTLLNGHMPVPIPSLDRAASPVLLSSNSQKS
To be noted: protein: recombinant; tags: N-terminal GST; dsDNA, one strand shown. An outline of the steps:
as §1

A further test deals with T7, FEV (Homo sapiens, UniProt Q99581 1-238).
T7 sequence: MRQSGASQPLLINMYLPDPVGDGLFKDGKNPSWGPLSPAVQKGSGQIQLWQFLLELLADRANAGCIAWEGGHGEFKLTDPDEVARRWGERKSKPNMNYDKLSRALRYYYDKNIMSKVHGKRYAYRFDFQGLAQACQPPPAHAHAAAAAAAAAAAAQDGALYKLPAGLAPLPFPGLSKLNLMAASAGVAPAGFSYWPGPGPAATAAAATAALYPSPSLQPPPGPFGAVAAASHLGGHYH
To be noted: protein: recombinant; tags: N-terminal GST; dsDNA, one strand shown. A digest of the protocol: as §1

The next test addresses ETV5 (Homo sapiens, UniProt P41161 1-510). To be noted: protein: recombinant; tags: N-terminal GST; dsDNA, one strand shown. A digest of the protocol:
as §1

For a further test, the target named is HSF1 (Homo sapiens, UniProt Q00613 1-529). To be noted: protein: recombinant; tags: N-terminal GST; chain copies: 3; dsDNA, one strand shown. A digest of the protocol: as §1
The target in the next test is T8, SPIC (Homo sapiens, UniProt Q8N5J4 1-248).
T8 sequence: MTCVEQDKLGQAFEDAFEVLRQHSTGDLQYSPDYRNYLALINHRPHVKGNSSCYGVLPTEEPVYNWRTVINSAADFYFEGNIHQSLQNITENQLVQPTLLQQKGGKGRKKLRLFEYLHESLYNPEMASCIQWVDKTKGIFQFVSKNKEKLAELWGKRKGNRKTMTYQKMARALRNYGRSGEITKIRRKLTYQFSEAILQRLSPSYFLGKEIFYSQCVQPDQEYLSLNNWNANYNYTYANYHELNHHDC
To be noted: protein: recombinant; tags: N-terminal GST; dsDNA, one strand shown. A digest of the protocol:
as §1

A further test has as its target ELF4 (Homo sapiens, UniProt Q99607 1-663). To be noted: protein: recombinant; tags: N-terminal GST; dsDNA, one strand shown. An outline of the steps: as §1
The target of a further test is T9, ELK4 (Homo sapiens, UniProt P28324-2 1-405).
T9 sequence: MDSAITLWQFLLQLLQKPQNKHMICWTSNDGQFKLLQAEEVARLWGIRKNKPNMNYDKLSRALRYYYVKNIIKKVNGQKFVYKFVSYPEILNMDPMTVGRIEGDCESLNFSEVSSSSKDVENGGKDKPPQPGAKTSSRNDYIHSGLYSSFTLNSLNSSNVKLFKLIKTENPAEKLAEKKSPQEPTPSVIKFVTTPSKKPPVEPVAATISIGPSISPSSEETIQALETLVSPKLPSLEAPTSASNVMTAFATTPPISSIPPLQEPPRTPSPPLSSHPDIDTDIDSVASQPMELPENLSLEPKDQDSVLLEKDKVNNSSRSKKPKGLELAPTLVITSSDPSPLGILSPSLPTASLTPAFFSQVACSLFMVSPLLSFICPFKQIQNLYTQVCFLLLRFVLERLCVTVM
To be noted: protein: recombinant; tags: N-terminal GST; dsDNA, one strand shown. A digest of the protocol: as §1

The target of the next test is T10, ETV2 (Homo sapiens, UniProt O00321 1-342).
T10 sequence: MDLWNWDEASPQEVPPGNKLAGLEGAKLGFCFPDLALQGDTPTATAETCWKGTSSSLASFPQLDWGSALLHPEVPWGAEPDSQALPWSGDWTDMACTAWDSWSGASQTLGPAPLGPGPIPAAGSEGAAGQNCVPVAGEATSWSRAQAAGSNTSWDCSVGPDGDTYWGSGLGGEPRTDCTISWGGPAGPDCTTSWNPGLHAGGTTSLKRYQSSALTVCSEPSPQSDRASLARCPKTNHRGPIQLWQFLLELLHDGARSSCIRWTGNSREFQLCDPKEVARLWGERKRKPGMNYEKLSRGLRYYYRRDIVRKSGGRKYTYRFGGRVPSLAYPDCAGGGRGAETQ
To be noted: protein: recombinant; tags: N-terminal GST; dsDNA, one strand shown. A digest of the protocol:
as §1

A further test concerns the target T11, ELF3 (Homo sapiens, UniProt P78545 1-371).
T11 sequence: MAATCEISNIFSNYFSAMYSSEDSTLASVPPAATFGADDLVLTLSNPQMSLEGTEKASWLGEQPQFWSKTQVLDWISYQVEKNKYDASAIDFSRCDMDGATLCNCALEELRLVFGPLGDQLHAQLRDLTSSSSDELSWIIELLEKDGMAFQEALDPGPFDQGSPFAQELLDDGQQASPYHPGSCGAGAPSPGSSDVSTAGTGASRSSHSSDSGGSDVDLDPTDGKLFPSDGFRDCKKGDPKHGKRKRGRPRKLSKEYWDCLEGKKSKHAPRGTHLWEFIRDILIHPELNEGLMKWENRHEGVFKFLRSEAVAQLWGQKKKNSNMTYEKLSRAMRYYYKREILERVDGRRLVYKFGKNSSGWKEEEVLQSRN
To be noted: protein: recombinant; tags: N-terminal GST; dsDNA, one strand shown. An outline of the steps:
as §1

A further test has as its target ETV1 (Homo sapiens, UniProt P50549 1-477). To be noted: protein: recombinant; tags: N-terminal GST; dsDNA, one strand shown. A digest of the protocol: as §1

Chain of SPIB (Q01892 whole entry): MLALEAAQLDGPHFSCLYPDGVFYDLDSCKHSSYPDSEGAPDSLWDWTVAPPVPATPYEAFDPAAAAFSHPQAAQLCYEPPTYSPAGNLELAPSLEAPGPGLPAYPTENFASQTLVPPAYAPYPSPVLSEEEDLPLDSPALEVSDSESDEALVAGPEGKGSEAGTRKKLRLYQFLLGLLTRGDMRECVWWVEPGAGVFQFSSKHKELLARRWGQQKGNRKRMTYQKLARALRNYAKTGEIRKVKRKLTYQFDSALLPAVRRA
Chain of HSF1 (Q00613 whole entry): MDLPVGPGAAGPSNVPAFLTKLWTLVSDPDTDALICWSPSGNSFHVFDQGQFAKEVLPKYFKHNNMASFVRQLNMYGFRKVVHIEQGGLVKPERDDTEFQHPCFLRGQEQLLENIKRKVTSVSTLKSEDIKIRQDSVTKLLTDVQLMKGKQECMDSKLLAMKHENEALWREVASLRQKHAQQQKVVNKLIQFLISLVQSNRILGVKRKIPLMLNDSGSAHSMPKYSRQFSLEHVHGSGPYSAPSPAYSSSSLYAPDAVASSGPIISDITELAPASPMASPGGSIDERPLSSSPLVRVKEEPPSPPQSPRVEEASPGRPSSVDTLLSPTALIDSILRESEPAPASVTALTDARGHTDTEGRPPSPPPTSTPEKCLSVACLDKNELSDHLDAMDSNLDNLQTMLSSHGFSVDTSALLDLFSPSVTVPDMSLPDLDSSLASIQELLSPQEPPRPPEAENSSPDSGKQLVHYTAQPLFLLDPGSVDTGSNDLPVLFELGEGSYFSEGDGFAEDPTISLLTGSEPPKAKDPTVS
Chain of ELF1 (P32519 whole entry): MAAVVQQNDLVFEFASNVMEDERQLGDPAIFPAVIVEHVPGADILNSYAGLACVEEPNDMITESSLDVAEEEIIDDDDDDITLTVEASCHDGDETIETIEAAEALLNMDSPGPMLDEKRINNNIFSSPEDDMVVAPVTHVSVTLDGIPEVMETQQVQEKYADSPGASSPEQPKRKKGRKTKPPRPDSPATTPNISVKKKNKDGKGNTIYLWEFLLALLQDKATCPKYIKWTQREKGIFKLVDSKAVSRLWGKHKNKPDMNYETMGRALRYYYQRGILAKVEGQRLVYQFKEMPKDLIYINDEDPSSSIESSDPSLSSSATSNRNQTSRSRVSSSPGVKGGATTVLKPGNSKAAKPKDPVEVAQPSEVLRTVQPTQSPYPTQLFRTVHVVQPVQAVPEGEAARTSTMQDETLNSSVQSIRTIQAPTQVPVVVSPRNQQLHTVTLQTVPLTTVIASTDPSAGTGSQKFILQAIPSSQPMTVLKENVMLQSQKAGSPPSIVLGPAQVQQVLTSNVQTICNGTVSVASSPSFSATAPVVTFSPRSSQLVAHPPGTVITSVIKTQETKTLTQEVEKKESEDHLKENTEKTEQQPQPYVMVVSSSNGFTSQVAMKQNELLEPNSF
Chain of ETV5 (P41161 whole entry): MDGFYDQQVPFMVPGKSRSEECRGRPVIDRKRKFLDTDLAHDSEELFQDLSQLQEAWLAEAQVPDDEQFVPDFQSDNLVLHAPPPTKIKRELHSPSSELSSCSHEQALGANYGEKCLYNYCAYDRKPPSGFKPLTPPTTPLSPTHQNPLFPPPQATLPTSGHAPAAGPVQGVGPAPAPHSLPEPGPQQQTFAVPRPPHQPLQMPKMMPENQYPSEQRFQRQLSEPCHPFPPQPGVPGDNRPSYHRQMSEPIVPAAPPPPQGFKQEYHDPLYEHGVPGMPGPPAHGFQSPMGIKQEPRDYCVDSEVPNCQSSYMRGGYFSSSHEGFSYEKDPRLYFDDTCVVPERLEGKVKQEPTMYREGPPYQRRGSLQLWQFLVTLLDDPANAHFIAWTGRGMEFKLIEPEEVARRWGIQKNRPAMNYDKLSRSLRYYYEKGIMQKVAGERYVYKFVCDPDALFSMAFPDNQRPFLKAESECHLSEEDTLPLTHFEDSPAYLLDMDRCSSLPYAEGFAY
Chain of ETV1 (P50549 whole entry): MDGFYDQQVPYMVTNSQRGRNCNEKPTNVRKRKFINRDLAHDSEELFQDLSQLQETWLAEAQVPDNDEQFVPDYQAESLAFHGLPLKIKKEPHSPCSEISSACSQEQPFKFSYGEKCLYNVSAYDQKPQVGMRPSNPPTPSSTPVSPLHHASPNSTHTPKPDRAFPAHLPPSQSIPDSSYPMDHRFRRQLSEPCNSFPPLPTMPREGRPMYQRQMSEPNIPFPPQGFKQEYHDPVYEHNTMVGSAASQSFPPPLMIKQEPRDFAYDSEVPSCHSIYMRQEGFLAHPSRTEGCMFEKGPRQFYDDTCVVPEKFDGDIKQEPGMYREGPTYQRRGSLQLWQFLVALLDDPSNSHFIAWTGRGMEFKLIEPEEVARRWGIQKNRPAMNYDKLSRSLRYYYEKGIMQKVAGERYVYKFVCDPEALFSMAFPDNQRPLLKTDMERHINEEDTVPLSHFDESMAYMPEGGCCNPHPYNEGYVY
Chain of ELF4 (Q99607 whole entry): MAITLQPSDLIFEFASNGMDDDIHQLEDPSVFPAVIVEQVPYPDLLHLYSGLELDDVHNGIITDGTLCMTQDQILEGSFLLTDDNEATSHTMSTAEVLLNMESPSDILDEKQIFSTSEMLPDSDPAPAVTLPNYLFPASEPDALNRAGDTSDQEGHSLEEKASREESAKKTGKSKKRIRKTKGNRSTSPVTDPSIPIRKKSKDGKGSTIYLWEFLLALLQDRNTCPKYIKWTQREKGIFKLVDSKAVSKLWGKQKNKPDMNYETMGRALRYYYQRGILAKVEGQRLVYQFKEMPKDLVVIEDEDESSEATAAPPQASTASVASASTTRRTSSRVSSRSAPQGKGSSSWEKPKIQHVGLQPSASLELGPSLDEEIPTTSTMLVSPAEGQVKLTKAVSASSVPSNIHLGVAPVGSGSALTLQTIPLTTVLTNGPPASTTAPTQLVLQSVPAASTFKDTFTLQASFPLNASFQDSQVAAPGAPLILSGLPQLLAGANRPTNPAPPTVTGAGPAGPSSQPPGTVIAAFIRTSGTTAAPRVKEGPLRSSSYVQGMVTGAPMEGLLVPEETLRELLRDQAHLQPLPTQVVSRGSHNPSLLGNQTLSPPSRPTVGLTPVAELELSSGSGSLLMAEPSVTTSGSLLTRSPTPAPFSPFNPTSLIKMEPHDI

For TAGGAA, the binding signal with FLI1 is 1.07 fold enrichment (6-mer frequency, TF over GST control); with ELK1, 1 fold enrichment (6-mer frequency, TF over GST control); in the test with GABPA, 1.04 fold enrichment (6-mer frequency, TF over GST control); with ERG, 1.17 fold enrichment (6-mer frequency, TF over GST control); with ELF1 it was 1.03 fold enrichment (6-mer frequency, TF over GST control); with EHF it was 1.25 fold enrichment (6-mer frequency, TF over GST control). Besides, the binding signal with SPI1 was 1.23 fold enrichment (6-mer frequency, TF over GST control); with SPIB, 1.28 fold enrichment (6-mer frequency, TF over GST control); with ELK3, 1.03 fold enrichment (6-mer frequency, TF over GST control); in the test with FEV, 1.06 fold enrichment (6-mer frequency, TF over GST control); in the test with ETV5 it was 1.19 fold enrichment (6-mer frequency, TF over GST control); with HSF1, 1.11 fold enrichment (6-mer frequency, TF over GST control). Moreover, the binding signal was 1.27 fold enrichment (6-mer frequency, TF over GST control) with SPIC; 1.09 fold enrichment (6-mer frequency, TF over GST control) with ELF4; 1.01 fold enrichment (6-mer frequency, TF over GST control) with ELK4; 1.2 fold enrichment (6-mer frequency, TF over GST control) with ETV2; 1.2 fold enrichment (6-mer frequency, TF over GST control) with ELF3; 1.13 fold enrichment (6-mer frequency, TF over GST control) in the test with ETV1.
